Results from PubChem BioAssay AID651965 (National Center for Advancing Translational Sciences (NCATS), 2013).
Out of some 340,000 compounds screened, about 6,400 (1.9%) were called active. Inconclusive results (about 4%) are left out. The call rests on the fitted dose curve; in most records, active means well fitted falling curve with a large enough effect; inconclusive means small, poorly fitted or top-dose-only effect; inactive means no such curve, though single readings can be large or run the other way. The sample as a whole holds a higher share of actives than the screen did.

The molecules below were run against ATP-dependent Clp protease proteolytic subunit (Bacillus subtilis (strain 168)) (UniProt P80244) (assay: qHTS Assay for Activators of ClpP). Details: purified B. subtilis ClpP, FRET peptide cleavage, 20 min; series mostly up to 57.5 µM; activity change, negative = active: at the top concentration.
Procedure, shortened: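 Purified B. subtilis ClpP, 10 microg/mL final in Tris/HCl pH8 with KCl, BSA, glycerol and Tween-20, cleaved an Abz/nitrotyrosine-quenched decapeptide. Fluorescence (ex 320, em 430) was read at 0 and 20 min at room temperature. Delta was normalized to 5.8 microM ADEP and DMSO/no-enzyme controls.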
Further: the source files actives as falling curves though it sought activators and does not explain the sign; nearly all actives have a fitted effect of over 65% in size.
Potency means the concentration at half of the fitted maximal effect.

Activity change, negative = active, inactive:
COC(=O)C1=CN(c2c(C)cc(C)cc2C)C(N)=C(C#N)C1c1cccc(F)c1 (stereo not drawn) 1.91%
O=S1(=O)CC(N2CCC(Cc3ccccc3)CC2)CN1Cc1ccccc1 (stereo not drawn) -0.381%
O[C@H]1C[C@H](c2ccc(Cl)cc2)N(Cc2cccs2)C[C@@H]1n1cc(C2CC2)nn1 -2.04%
COC(=O)C[C@@H]1C=C[C@@H](NC(=O)c2ccc3c(c2)OCO3)[C@@H](CO)O1 -12%
CCc1ccccc1NC(=O)CN1CCN(C(=O)c2cc(C3CC3)nn2-c2ccccc2)CC1 2.06%
CC(=O)Oc1ccc(Cn2c(C)c(C(=O)NCc3ccc(C#N)cc3)sc2=O)cc1 -2.06%
Cc1noc(C)c1-c1ccc(C(=O)NCc2ccncc2)c2occc12 4.3%
OC(c1ccccc1)c1nc(-c2cnc3ccccc3c2)cs1 (stereo not drawn) -21.1%
COc1ccc(CCn2c3c(c(=O)[nH]c2=S)CN(C(C)C)CN3)cc1OC -4.95%
O=S1(=O)CCN(Cc2ccccc2)CC1 0.68%
CC(C)(C(=O)NO)c1ccccc1 -0.655%
O=C(Nc1cccc(OCC(=O)N2CCOCC2)c1)C1CCCCC1 -2.02%
COc1ccc2nc(C)cc(Nc3cccc(C(=O)O)c3)c2c1 1.33%
CN1C(=O)c2ccc(C(=O)Nc3ccc(Br)cn3)cc2C1=O -1.62%
CC(=O)NCCNC(=O)c1cc(-c2cccc3ccccc23)nc2ccccc12 -5.07%
C#Cc1ccc(NC(=O)C2(C)CCN2C(=O)Cc2ccc(-c3ccccc3)cc2)cc1 (stereo not drawn) 0.114%
C=C1C(=O)[C@]23C[C@H]1CCC2[C@@]1(C)C(C[C@@H]3O)[C@](C)(C(=O)O)CC[C@@H]1O (stereo partly drawn) 0.0201%
COc1ccc(C(O)C(O)(C(=O)OC(C)C)c2ccc(C)cc2)cc1 (stereo not drawn) -0.377%
CC(C)OCCCNC(=O)c1cc(Sc2ccc(F)cc2)nc2ccccc12 3.39%
Cc1ccc(C)n1-c1nnc(N2CCC(C(=O)NCc3ccc(F)cc3)CC2)s1 10.4%
O=C(NCCN1CCOCC1)c1cc(Sc2cccc(Cl)c2)nc2ccccc12 -1.49%
CC(=O)Nc1cccc(-c2ccnc3c2CC(C)(C(=O)NCc2ccccc2)O3)c1 (stereo not drawn) -13.9%
CCc1nc2c(OCc3ccc(F)c(F)c3)cccn2c1N(C)C(=O)c1ccco1 -1.58%
CCOC(=O)C(Cc1ccc(N)cc1)N1C(=O)c2ccccc2C1=O (stereo not drawn) 0.524%
C[C@@H]1CN([C@H](C)CO)C(=O)c2cc(-c3ccc(F)cc3)cnc2O[C@H]1CN(C)C(=O)c1ccc(F)cc1 -3.91%
CCOc1ccc(C2=CC(c3ccccc3)n3ncnc3N2)cc1 (stereo not drawn) 4.25%
CCC(C(=O)NCc1ccccc1)n1c(Cc2cc(F)cc(F)c2)nc2ccccc21 (stereo not drawn) -1.02%
CCOc1cc2[nH]c(=S)n(Cc3ccc(C(=O)NCCOC)cc3)c(=O)c2cc1OCC 1.71%
Cc1cccc(N2CCN(C(=O)c3cnn4c(C(F)F)cc(-c5ccccc5)nc34)CC2)c1C -7.22%
O=C(CSc1nc2c(cnn2-c2ccc(F)cc2)c(=O)[nH]1)N1CCCCCC1 -2.99%
Cc1ccc(Sc2ccc(NC(=O)c3ccc(F)cc3)cc2C#N)cc1 4.22%
O=C(c1ccc(CSc2ccccc2)cc1)N1CCCCCC1 3.91%
CC1(C(=O)NS(=O)(=O)C2CC2)CCCN(C(=O)CSc2ccccc2)C1 (stereo not drawn) 1.92%
Cn1c(NC(=O)c2ccccc2)nc2ccccc21 0.103%
CC1CCCN(C(=O)c2cc(-c3ccco3)nc3ccccc23)C1 (stereo not drawn) 3.78%
CCc1c(-c2ccc(F)cc2)ncn1Cc1cccc(-c2ccccc2)c1 -16.7%
CCCCOCCCNC(=O)C[C@@H]1C[C@@]2(C(=O)OCC)CCCC=C2N(CCC2=CCCCC2)C1=O -2.99%
Cc1ccc(F)c(S(=O)(=O)NC(=O)C2(C)CCN2C(=O)CCc2cccs2)c1 (stereo not drawn) -0.445%
COc1ccc2nc(SCc3ccccc3)nc(C)c2c1 0.798%
COCCCn1cc(CN2CC(N(C)C)CS2(=O)=O)nn1 (stereo not drawn) -2.45%
COCCCNC(=O)Cn1cc(C(=O)C2CC2)c2ccccc21 0.52%
CSCCC(c1nnnn1Cc1ccccc1)N1CCN(C/C=C/c2ccccc2)CC1 (stereo not drawn) -3.16%
Cc1ccccc1CN1C(=O)CSCC1(C)C(=O)Nc1c(C)cccc1C (stereo not drawn) 3.88%
NS(=O)(=O)c1ccc(NC(=O)COC(=O)c2ccco2)cc1 -1.06%
CCOC(=O)C(=Cc1ccccc1)C(=O)c1ccccc1 -0.195%
CC(C)c1ccc(OCC(O)CN2CCN(c3ccccn3)CC2)cc1 (stereo not drawn) -1.52%
CN(C)C(=O)c1cccc(-c2cnc3c(NC=O)cc(-c4ccc(C(=O)N5CCOCC5)cc4)cn23)c1 -29.9%
O=C(NCCc1ccccc1)c1cnc2sc(N3CCCC3)nn2c1=O 23.7%
CC(C)(C)c1cc(C(=O)NCc2cccnc2)ccn1 -1.27%
CCN1CCN(c2ccc(/C=C/c3ccnc4ccccc34)cc2)CC1 -1.67%
COc1cc2nc(N3CCCN(C)CC3)nc(NC(C)C)c2cc1OC 4.14%
CCOC(=O)c1cc2cc(OC)ccc2n1C1CCN(C)CC1 4.63%
CC(=O)OC[C@@H]1CN(Cc2ccccc2)C[C@H](n2cnc3c(NCc4ccco4)ncnc32)O1 -0.932%
Cc1ccc(-c2cnc(NC(=O)CCC(=O)N(C)Cc3ccccc3)n2C)cc1 -6.71%
COC(=O)c1ccc2nc(-c3ccc(F)cc3)c(Cc3ccc(C)cc3)n2c1 -16.6%
COC(=O)c1ccc(OCC(=O)NC(C)(C)C)cc1 1.7%
Cc1ccc2nc(-c3ccccc3)c(CC3CCCCC3)n2c1 -17.3%
COc1ccc(N2CCN(C(=O)CSc3nnc4ncccn34)CC2)cc1 -0.882%
CCN(C(=O)Nc1cccc2ccccc12)c1ccccc1 4.17%
Cc1ccc(C)c(OCCC(=O)OCC(=O)c2ccc3c(c2)NC(=O)CO3)c1 -2.42%
CCOC(=O)c1ccc(NC(=O)CNC(=O)c2ccco2)cc1 -5.64%
Cc1ccc(Cn2c(C)c(C(=O)NCc3ccccc3C(F)(F)F)sc2=O)cc1 -1.3%
O=C(NCCCN1CCOCC1)c1cc(-c2ccccc2F)no1 2.03%
CC(C)OC(=O)CC(=O)CC(O)c1cccc([N+](=O)[O-])c1 (stereo not drawn) 1.54%
CC1(C)OC(=O)C2=C(C[C@@H](C3CC3)O[C@H]2CCc2cccc(Cl)c2)O1 2.17%
O=C1C[C@H]2C=CCc3cccc(c32)CN1Cc1ccccc1 -2.81%
COC(=O)c1c(NC(=O)CSc2nncs2)sc2c1CCCCC2 -0.465%
COc1cccc(C(O)c2ncc(-c3ccc4ccccc4c3)[nH]2)c1 (stereo not drawn) 5.1%
COc1cccc(CNC(=O)c2ccc3c(c2)sc2nc(-c4cccc(OC)c4)cn23)c1 4.44%
COc1ccc(C(=O)Nc2ccccc2C(=O)N2CCN(c3ccccc3)CC2)cc1 -1.35%
CCCc1c(-c2ccccc2F)ncn1Cc1ccccc1OC -0.97%
CCCc1nc2c3ccccc3ccn2c1Cc1ccccc1C(F)(F)F 4.9%
C=C1C=C(C)n2ncc(C(=O)Nc3ccccc3O)c2N1 -5.9%
CC(Oc1ccccc1[N+](=O)[O-])C(=O)N/N=C/c1ccoc1 (stereo not drawn) -3.01%
Cc1ccc(S(=O)(=O)N2CC3C(=O)C[C@@H](c4ccccc4Cl)N(S(=O)(=O)c4ccc(C)cc4)C3CC2c2ccccc2)cc1 (stereo partly drawn) 0.552%
Cc1nc(SCC(=O)NC2CCCCC2C)c(C#N)c(C)c1C (stereo not drawn) -2.83%
NC(=O)c1ccc(Nc2ccc3nonc3c2[N+](=O)[O-])cc1 0.816%

Potency, inactive:
COc1ccc(Br)c(Cn2c(C)c(C(=O)NCc3cccs3)sc2=O)c1

Potency, active:
CCC(Oc1ccccc1)C(=O)NCc1cccnc1 (stereo not drawn) 35.5 µM
Cc1ccc(C(=O)COc2cccc(NC(=O)c3ccco3)c2)cc1 15.8 µM
CCOc1cc(C2C(C(=O)OC)=CN(C3CCCC3)C=C2C(=O)OC)cc(Br)c1O 31.6 µM
COc1cc(OC)cc(-c2cc3nc(C4CCN(C(=O)OC(C)(C)C)CC4)cc(=O)n3[nH]2)c1 25.1 µM
CCN1CCCC1CNc1ncnc2c1[nH]c1ccc(F)cc12 (stereo not drawn) 28.2 µM
CCn1c2ccccc2c2cc(NC(=O)COC(=O)c3cc(S(=O)(=O)N4CCCCC4)ccc3Cl)ccc21 10 µM
O=C1OC(c2ccc(Cl)cc2)=N/C1=C\c1cccnc1 3.16 µM
CCN(CCCNC(=O)c1cc2c(=O)n(CC)c3ccccc3c2s1)Cc1ccccc1 3.55 µM
Cc1ccc(OCC(=O)Nc2ccc(-c3nnc(-c4ccco4)o3)cc2)cc1 28.2 µM
O=C(Cn1c(-c2ccccn2)nc2ccccc21)NCCN1CCOCC1 28.2 µM
Cc1nc2ccn(Cc3cccnc3)c(=O)c2cc1C(=O)N1CCN(c2ccccc2F)CC1 25.1 µM
Cc1cc(NCc2ccco2)n2c(nc3ccccc32)c1C#N 28.2 µM
CCOC(=O)c1c(NC(=O)c2ccc(Br)o2)sc2c1CCCC2 31.6 µM
CC(C)c1ccc(OCC(O)Cn2cnc3ccccc32)cc1 (stereo not drawn) 28.2 µM
Cc1cccc2cc(C#N)c(N3CCCC3)nc12 28.2 µM
COc1cccc2c(C)c(C(=O)O)[nH]c12 25.1 µM
CSc1ccc(-c2c(C#N)c(N)nc3c2c(C)nn3-c2ccccc2)cc1 22.4 µM
O=C(NCCN1CCOCC1)c1cc(-c2cccs2)nc2ccccc12 28.2 µM
COc1ccc(CCNC(=O)c2cc3cccc4c3n2CC(C)S4)c(OC)c1OC (stereo not drawn) 31.6 µM
COc1cccc(-n2cc(C(=O)NCc3cccc(Cl)c3)c3ccccc3c2=O)c1 25.1 µM
